Bioassay records deposited in PubChem by National Center for Advancing Translational Sciences (NCATS).
AmpC detergent: qHTS Inhibitors of AmpC Beta-Lactamase (assay with detergent). AmpC hydrolysis of nitrocefin, absorbance 480 nm, 0.01% Triton. 0.041% of 370,000 active. Potency, µM (highest dose often 114 µM), actives largely listed as inhibitors. P00811; note: nearly all actives have a fitted effect of over 25% in size
Target sequence (P00811 whole entry, looked up): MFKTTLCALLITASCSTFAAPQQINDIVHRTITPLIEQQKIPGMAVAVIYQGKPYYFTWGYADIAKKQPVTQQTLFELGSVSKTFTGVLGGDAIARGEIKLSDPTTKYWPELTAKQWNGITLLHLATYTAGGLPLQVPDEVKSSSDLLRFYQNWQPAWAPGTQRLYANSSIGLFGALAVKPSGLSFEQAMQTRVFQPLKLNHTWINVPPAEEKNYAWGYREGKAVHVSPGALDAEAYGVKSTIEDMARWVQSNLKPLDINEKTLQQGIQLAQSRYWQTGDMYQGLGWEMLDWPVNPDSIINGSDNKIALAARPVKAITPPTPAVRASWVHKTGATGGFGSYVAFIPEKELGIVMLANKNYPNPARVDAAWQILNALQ
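AmpC (5.3 nM in the dispensed reagent) in 20 mM phosphate pH 7.0 with 0.01% (detergent screen) or 0.0001% Triton X-100 was preincubated with compounds for 15 min at room temperature. Nitrocefin was then added from an 800 uM solution, and hydrolysis was followed at 480 nm.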
AmpC inh no detg: qHTS Inhibitors of AmpC Beta-Lactamase (assay without detergent); AmpC nitrocefin hydrolysis, absorbance 480 nm, 0.0001% Triton; Potency, µM (highest dose often 57.1 µM), hits mostly inhibitors; 0.52% of 330,000 active; AID 485341, 2010; note: nearly all actives have a fitted effect of over 20% in size
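20 mM phosphate pH 7.0 + 0.01% (detergent screen) or 0.0001% Triton X-100; 5.3 nM AmpC reagent; cpd preinc 15 min RT; nitrocefin (800 uM stock) to start; A480 q20 s × 4 min; Activity was normalised to no-enzyme and no-compound control wells.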
Sm TGR block: qHTS Assay for the Inhibitors of Schistosoma Mansoni Peroxiredoxins. AID 485364, 2010. Schistosoma mansoni thioredoxin glutathione reductase (TGR), Q962Y6. Potency, µM (top dose mostly 114 µM), actives largely listed as inhibitors. purified TGR, DTNB reduction, TNB absorbance 405 nm. 3% of 360,000 active; note: nearly all actives have a fitted effect of over 60% in size
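TGR 20 nM + NADPH 100 uM (dispensed conc.), cpd preinc 15 min RT; start with NADPH (500 uM addition) then DTNB (15 mM addition). Kinetic TNB absorbance, 405 nm filter. Four-parameter Hill fit across titration.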
AMA1 RON2 block: qHTS for Inhibitors of AMA1-RON; Towards Development of Antimalarial Drug Lead: Primary Screen; Plasmodium falciparum AMA1 (3D7) - RON2 peptide interaction; AlphaScreen AMA1-biotinylated RON2 peptide binding; Potency, µM (highest dose often 58.2 µM), usual class: inhibitors; 0.2% of 360,000 active; AID 720542, 2013; note: nearly all actives have a fitted effect of over 45% in size
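AMA1 (3D7) with his tag at 25 nM final met compounds first, then biotinylated RON2 peptide at 25 nM; detection used donor plus acceptor beads, 10 µg/mL apiece, read by AlphaScreen after 30 min at room temperature.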
FMDV inh: High Throughput Screening for Foot and Mouth Disease Virus Antivirals. FMDV antiviral cell-based qHTS. Potency, µM (series often up to 57.9 µM), most hits filed as inhibitors. 1.2% of 410,000 active; calls by dose curve; tested in HEK293T cells; note: read-out not given here; nearly all actives have a fitted effect of over 45% in size
A number is an active result; 0 = inactive; ? = inconclusive; - = no result given; [ ] = dose if it differs, or a comment. Hits are enriched below; roughly 4.1% of the tested compounds scored in any of these assays. Unless noted, calls come from the whole dose curve; as a rule, active = well fitted curve in the direction sought with a large enough effect; inconclusive = small, poorly fitted or top-dose-only effect, or another doubt; inactive = no such curve, though single readings can be large; an effect the other way counts as inactive or inconclusive.

SMILES	AmpC detergent	AmpC inh no detg	Sm TGR block	AMA1 RON2 block	FMDV inh
COc1ccc(CCNC(=O)CN2C(=O)COc3ccccc32)cc1OC	0	-	0	-	0
O=S(=O)(c1ccccc1)N1CCC[C@@]2(CCN(C(c3ccccc3)c3ccccc3)C2)C1	-	-	-	-	0
COc1ccc(NS(=O)(=O)c2c(F)cc(F)c(Cl)c2F)cc1S(=O)(=O)N1CCCCC1	0	0	0	0[11.6 µM]	0
Cc1ccc(N(CC(=O)NCCSCc2ccco2)S(C)(=O)=O)cc1	0	0	44.7µM	0	-
CN(C)CC/C=C1\c2ccccc2COc2ccccc21	0	0	14µM	0	0
O=C(CCl)Nc1cccc(-c2cnc3ccccc3n2)c1	0	0	?	0	25.1µM
Cc1ccc(N(CC(=O)NCCSCc2ccco2)S(=O)(=O)c2ccc(F)cc2)cc1	0	0	0	0	0
CCC(=O)N1c2ccccc2CC1C(=O)NCCc1ccc(Cl)cc1 (stereo not given)	0	-	0	-	0
CN(C)S(=O)(=O)c1ccc(C(=O)Oc2cc(=O)[nH]c3ccccc23)cc1	0	0	20µM	0	0
O=[N+]([O-])c1ccc(Cl)c(/C=N/N2CCN(Cc3ccccc3Cl)CC2)c1	0	0	0	?	?
CCOc1ccc(C(=O)NN2C(=O)C3C4C=CC(O4)C3C2=O)cc1 (stereo not given)	0	0	22µM	0	0
Cc1[nH]c2ccccc2c1CC#N	0	0	0	0	0
NC(=O)C1(N2CCCCC2)CCN(Cc2nc3ccccc3c(=O)[nH]2)CC1	0	0.32µM	0	0	-
Cn1cnc(C(=O)N2CCN(c3ccccc3)CC2)c1C(=O)N1CCN(c2ccccc2)CC1	0	0	20µM	0	0
Cc1ccc(C(=O)Nc2sc(C)c(-c3ccccc3)c2C(N)=O)cc1[N+](=O)[O-]	0	0	0	0	1.78µM
Cc1cc(C(=O)Nc2ccccc2-c2nc(CNC(=O)c3ccc(F)cc3F)c(C)o2)c(C)o1	-	-	-	-	0
O=C(CSc1nc2ccccc2c(=O)n1Cc1ccccc1)NCc1ccco1	0	0	0	0	0
O=C(CSCc1ccccc1)NNC(=S)Nc1cccc(Cl)c1Cl	?	0.16µM	0	0	0
Cc1cc(C(=O)CSc2nc3ccc(Cl)cc3[nH]2)c(C)n1CC1CCCO1 (stereo not given)	?	0	0	0	14µM
COc1cc(O)c(C(=O)c2ccccc2)cc1O	-	-	-	-	0
COc1ccc(C2=CC(c3ccco3)n3ncnc3N2)cc1 (stereo not given)	0	0	10µM	0	0
CC(=O)c1cccc(OCC(=O)N2CCN(c3ccc(C(F)(F)F)cn3)CC2)c1	0	0	0	0	?
COc1cccc(CNC(=O)Cn2c(=O)ccc3cc(S(=O)(=O)N4CCCC4)ccc32)c1	0	-	0	-	0
COC/C=C/C1=CC2=CC(=O)C(C)(OC(=O)c3cnc4ccccc4n3)C(=O)C2=CN1c1ccc(OC)cc1 (stereo not given)	-	-	-	0	0
CCOc1ccccc1NC(=O)Cn1c(=O)n(CC(=O)NCc2ccccc2Cl)c(=O)c2sccc21	0	-	0	-	0
SMILES	AmpC detergent	AmpC inh no detg	Sm TGR block	AMA1 RON2 block	FMDV inh
Cc1ccccc1-c1nc(NC2CCNCC2)c2ccccc2n1	-	-	-	-	0
COc1ccccc1-c1c(C)nn2c(N3CCN(c4ccc(F)cc4)CC3)cc(C)nc12	0	-	0	-	?
O=C1CN(C(=O)CNCc2ccccc2Cl)c2ccccc2N1	0	0	?	0	0
CC(C)(C)OC(=O)N1CCC(c2c(C(=O)NCc3ccco3)cnn2-c2ccc(F)cc2F)CC1	0	-	0	-	0
CCOC(=O)c1c(CSc2ccc(C)cc2)oc2ccc(O)cc12	0	0	0	0[11.6 µM]	22µM
COc1ccc(-c2ccnc(-n3ncc(C(=O)NCc4ccon4)c3C3CC3)n2)cc1F	-	-	-	-	0
CC(=O)Nc1ccccc1OCC(=O)c1cc(C)n(Cc2cccs2)c1C	0	0	0	0	?
O=C(NCCc1ccccc1)c1ccc(CSc2nc3ccncc3n2Cc2cccc(F)c2)cc1	0	-	0	-	0
CCOC(=O)CSc1nc2c(c(-c3ccc(C)o3)c1C#N)CCCC2	0	0	44.7µM	0	0
Cc1ccc(NS(=O)(=O)c2ccc(Br)cc2)nc1	0	0	-	0	0
N#Cc1ccc(C[C@@H](NS(=O)(=O)c2ccc(C(=O)O)cc2)C(=O)O)cc1	0	0	0	-	-
COCCC(=O)Nc1ccc2c(c1)CN(C(=O)c1ccc(CSC)o1)CC2	0	0	45µM	0	0
CCOc1ccc(CNC(=O)c2cc3c(s2)-c2ccccc2OC3)cc1	0	-	0	-	0
COc1ccc2oc3cc(C)[n+]([O-])c(-c4ccc(Br)cc4)c3c2c1	0	0	0	0	32µM
O=C(Nc1ccc(F)cc1)[C@H](Cc1ccccc1)N1Cc2ccccc2C1=O	0	-	0	-	0
O=C1CC(c2ccc3c(c2)OCO3)Sc2nc3ccccc3n21 (stereo not given)	0	0	0	0	17.8µM
COC(=O)CSc1nc2c(c(-c3ccco3)c1C#N)CCCC2	?	0	3.16µM	0	0
CN1CCc2c(C#N)c(Cl)nc(Cl)c2C1	0	0	32µM	0	0
CCn1c(SCC(=O)NCc2ccco2)nc2ccccc2c1=O	0	0	45µM	0	0
CCOc1cccc(=NC2CCCCC2)c2c(C)n(C)c(C)c12	0	0	0	0	11µM
Cc1cc(C)nc(/N=C(\N)Nc2ccc(OCc3ccccc3)cc2)n1	0	0	0	0	28µM
